Data published in PubChem BioAssay AID652015 (National Center for Advancing Translational Sciences (NCATS), 2013).
Results filed as inconclusive are left out. Unmarked numbers belong to inactive results. The source made the active and inactive calls. The call rests on the fitted dose curve; in most records, active means well fitted inhibition curve with a large enough effect; inconclusive means small, poorly fitted or top-dose-only effect; inactive means no such curve, though single readings can be large or run the other way.

The compounds below were run against Coelenterazine h 2-monooxygenase (Renilla reniformis) (UniProt P27652) (assay: qHTS Assay for Inhibitors of Sea Pansy Luciferase from the GSK Published Protein Kinase Inhibitor Set). Conditions: purified Renilla luciferase, luminescence; series mostly up to 57.5 µM; activity change, negative = inhibition: at the top concentration.
Coelenterazine h 2-monooxygenase (Renilla reniformis), sequence (P27652 whole entry, looked up): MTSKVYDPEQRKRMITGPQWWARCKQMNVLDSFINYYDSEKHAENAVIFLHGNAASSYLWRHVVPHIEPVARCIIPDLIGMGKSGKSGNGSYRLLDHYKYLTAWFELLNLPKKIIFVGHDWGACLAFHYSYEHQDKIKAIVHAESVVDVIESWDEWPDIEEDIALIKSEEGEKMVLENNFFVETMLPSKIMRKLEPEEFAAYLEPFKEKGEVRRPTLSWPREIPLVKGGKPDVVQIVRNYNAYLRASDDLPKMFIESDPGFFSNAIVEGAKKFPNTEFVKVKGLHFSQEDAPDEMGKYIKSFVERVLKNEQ
Method in brief: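 Purified R. reniformis luciferase (1 nM final) with 5 uM coelenterazine h in 50 mM Tris acetate pH 7.5, 100 uM NaCl, 0.01% Tween-20, 0.05% BSA. A titration, about 60 uM to 300 pM; luminescence read after about 2 min.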
Potency means the concentration at half of the fitted maximal effect.

SMILES	activity change, negative = inhibition [%]	Potency
CCOc1ccc2c(-c3ccnc(Nc4cc(OC)cc(C(F)(F)F)c4)n3)cnn2n1	39.9	
COc1ccccc1Oc1nccc(-c2c(-c3ccc(F)cc3)ncn2C2CCNCC2)n1	8.41	
CS(=O)(=O)Nc1ccc(-c2cc(-c3ccccc3)cc(C(N)=O)c2N)cc1	21.1	
CCn1c(-c2nonc2N)nc2c(C#CC(C)(C)O)ncc(OC3CCNCC3)c21	-8.45	
COc1cc(C=NNc2ncnc3c2cnn3Cc2ccccc2)ccc1O	45.1	
c1ccc(Nc2ncc(-c3ccccc3)o2)cc1	5.69	
COC(=O)Nc1nc2ccc(Oc3ccc(NC(=O)Nc4ccccc4)cc3)cc2[nH]1	-9.9	
Cc1ccc2c(-c3ccnc(Nc4cccc(C(F)(F)F)c4)n3)c(-c3ccccc3)nn2n1	9.89	
Nc1nc(-c2cccc(Cl)c2)c(-c2ccc3ncccc3n2)s1	-0.406	
COc1ccc(-c2nn3ncccc3c2-c2ccnc(Nc3ccc(Cl)c(C(F)(F)F)c3)n2)cc1	59.6	
Cc1cccc(-c2[nH]ncc2-c2ccc3ncccc3n2)n1	33.5	
O=C1Nc2ccc(C(=O)c3ccco3)cc2/C1=C/c1cc(Cl)c(O)c(Cl)c1		16.3 µM (active)
CN1CCC(C(=O)Nc2n[nH]c3nc(-c4ccc(O)cc4)c(Br)cc23)CC1	10.1	
COc1ccc2cc(-c3c(-c4ccncc4)nc(-c4ccc(S(C)=O)cc4)n3C)ccc2c1 (centres undefined)	17.1	
COc1cccc(-n2ncc3c(NN=Cc4ccc(C(=O)NCCN(C)C)cc4)ncnc32)c1	19.8	
CN1CCN(CCCNc2nc3ccc(Oc4ccc(NC(=O)Nc5cc(C(F)(F)F)ccc5F)cc4)cc3[nH]2)CC1		23.1 µM (active)
CN1CCC(C(=O)Nc2n[nH]c3nnc(-c4ccccc4)cc23)CC1	39.3	
COc1cccc(-n2cnc3c(NN=Cc4ccncc4)ncnc32)c1	18.6	
NC(=O)c1sc(-n2cnc3ccc(C(F)(F)F)cc32)cc1OCc1ccccc1Br	20.1	
Cc1cc(O)cc(C)c1C=Cc1cncc(-c2nn[nH]n2)c1	35.1	

SMILES	activity change, negative = inhibition [%]	Potency
Cc1nnc(-c2ccc(C)c(-c3ccc(C(=O)Nc4cccc(C#N)c4)cc3)c2)o1	10.9	
NS(=O)(=O)c1cccc(N=Cc2c(O)[nH]c3ccccc23)c1	10.9	
COc1cc(C=NNc2ncnc3c2cnn3-c2ccccc2)ccc1O	34.5	
O=S1CCN(Cc2ccc(-c3ccc4ncnc(Nc5ccc(OCc6ccccc6)c(Cl)c5)c4c3)o2)CC1	48.7	
CC(C)c1ccc(Nc2nccc(-c3cnn4ncccc34)n2)cc1	32.8	
O=C(OC1CNC(C#Cc2cc3ncnc(Nc4ccc(OCc5cccc(F)c5)c(Cl)c4)c3s2)C1)N1CCOCC1 (centres undefined)	25.9	
Fc1cccc(COc2ccc(Nc3ncnc4sc(-c5ccco5)cc34)cc2Cl)c1	45.2	
Clc1ccc(-c2nn3ncccc3c2-c2ccnc(Nc3ccccc3)n2)cc1	49.5	
O=C(O)c1ccc(Oc2nccc(-c3c(-c4ccc(F)cc4)ncn3C3CCNCC3)n2)cc1	36	
NC(=O)c1ccc(Oc2nccc(-c3c(-c4ccc(F)cc4)ncn3C3CCNCC3)n2)cc1	32.1	
COc1cc2ncnc(Nc3ccc4c(cnn4Cc4ccccc4)c3)c2cc1OC	9.63	
O=S1CCN(Cc2ccc(-c3ccc4ncnc(Nc5ccc(OCc6cccc(F)c6)c(Cl)c5)c4c3)o2)CC1	47.3	
COc1cccc(-c2c[nH]c3c(NN=Cc4ccncc4)ncnc23)c1	39.2	
CCn1c(-c2nonc2N)nc2c(C#CC(C)(C)O)ncc(OCC3CCNCC3)c21	3.18	
Nc1ncnc2occ(-c3ccc(NC(=O)Nc4cccc(C(F)(F)F)c4)cc3)c12	33.6	
COc1ccc(-c2nn3ncccc3c2-c2ccnc(Nc3cccc(C(F)(F)F)c3)n2)cc1	13.7	
NC(=O)c1cccc(Nc2nccc(Nc3cccc4[nH]ncc34)n2)c1	18.3	
CS(=O)(=O)CCNCc1ccc(-c2ccc3ncnc(Nc4ccc(OCc5ccccc5)cc4)c3c2)o1	16.4	
COc1ccc(CNC(=O)c2ccc(-c3cc(-c4nnc(C)o4)ccc3C)cc2)cc1	31.4	
